Assay results published in the supplement of paper PMC10849652.
Of roughly 7,900 targets only a part is listed; those with a hit were picked by preference. About 0.6% of all pairs of compound and target were hits. A number with no mark means an inactive call.

Tests used:
Test in all cases: log2 fold change, soluble protein after heating vs DMSO (PISA); higher = thermal stabilisation; K562 cells, 10 uM, 30 min; active = over 0.2 and 3.5 SD of the protein, either way, in both replicates (recomputed)
[1] = compound: COC1=CC=C(C=C1)CN2C=CC3=C2C=C(C=C3)C(=O)NO
Summary of the method: (§1)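 Thermal stability values are relative to control samples and come from duplicates. They are expressed as log2 fold changes. For measurement, K562 cells (2×10^6 cells/mL) received 10 μM compound for 30 min, and aliquots were heated for 3 min over 48°C-58°C, pooled, and extracted at 4°C in PBS with 0.5% NP-40. Soluble protein, the supernatant after 21,000xg for 90 min, was quantified by TMTpro 16plex LC-MS/MS with equalised channel sums.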

filanesib = compound: CON(C)C(=O)N1N=C(c2cc(F)ccc2F)S[C@@]1(CCCN)c1ccccc1 [filanesib]
Summary of the method: as §1

zotarolimus = compound: CO[C@H]1C[C@@H]2CC[C@@H](C)[C@@](O)(O2)C(=O)C(=O)N2CCCC[C@H]2C(=O)O[C@H]([C@H](C)C[C@@H]2CC[C@H](n3cnnn3)[C@H](OC)C2)CC(=O)[C@H](C)/C=C(\C)[C@@H](O)[C@@H](OC)C(=O)[C@H](C)C[C@H](C)/C=C/C=C/C=C/1C [zotarolimus]
Summary of the method: as §1

idasanutlin = compound: COc1cc(C(=O)O)ccc1NC(=O)[C@@H]1N[C@@H](CC(C)(C)C)[C@](C#N)(c2ccc(Cl)cc2F)[C@H]1c1cccc(Cl)c1F [idasanutlin]
Summary of the method: as §1

alisertib = compound: COc1cc(Nc2ncc3c(n2)-c2ccc(Cl)cc2C(c2c(F)cccc2OC)=NC3)ccc1C(=O)O [alisertib]
Summary of the method: as §1

[2] = compound: COc1cc2nc(-c3cc(F)ccc3O)nc(N[C@@H]3CNC[C@H]3C(C)(C)O)c2cc1OC
Summary of the method: as §1

gefitinib = compound: COc1cc2ncnc(Nc3ccc(F)c(Cl)c3)c2cc1OCCCN1CCOCC1 [gefitinib]
Summary of the method: as §1

[3] = compound: COc1cccc2cc(-c3nc([C@H]4CC[C@H](C(=O)O)CC4)n4ncnc(N)c34)[nH]c12
Summary of the method: as §1

lapatinib = compound: CS(=O)(=O)CCNCc1ccc(-c2ccc3ncnc(Nc4ccc(OCc5cccc(F)c5)c(Cl)c4)c3c2)o1 [lapatinib]
Summary of the method: as §1

pictilisib = compound: CS(=O)(=O)N1CCN(Cc2cc3nc(-c4cccc5[nH]ncc45)nc(N4CCOCC4)c3s2)CC1 [pictilisib]
Summary of the method: as §1

Sequence of UniProt Q15642 (Q15642 whole entry, looked up): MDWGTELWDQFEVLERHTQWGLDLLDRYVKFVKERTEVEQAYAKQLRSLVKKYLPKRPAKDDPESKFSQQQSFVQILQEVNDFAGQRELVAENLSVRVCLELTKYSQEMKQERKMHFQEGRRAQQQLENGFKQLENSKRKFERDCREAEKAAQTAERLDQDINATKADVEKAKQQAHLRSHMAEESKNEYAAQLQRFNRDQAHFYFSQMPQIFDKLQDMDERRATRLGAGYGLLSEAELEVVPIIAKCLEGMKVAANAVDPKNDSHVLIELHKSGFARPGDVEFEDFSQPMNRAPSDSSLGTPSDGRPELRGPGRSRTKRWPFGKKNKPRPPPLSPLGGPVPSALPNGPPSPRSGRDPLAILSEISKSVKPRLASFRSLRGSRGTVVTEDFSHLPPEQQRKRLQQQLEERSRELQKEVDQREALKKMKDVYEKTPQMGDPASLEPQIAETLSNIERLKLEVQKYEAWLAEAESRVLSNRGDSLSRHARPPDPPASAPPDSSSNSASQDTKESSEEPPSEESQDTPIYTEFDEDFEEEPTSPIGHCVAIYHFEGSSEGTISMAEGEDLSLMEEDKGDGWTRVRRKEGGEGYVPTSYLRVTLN
Sequence of UniProt Q9NYU2 (Q9NYU2 whole entry, looked up): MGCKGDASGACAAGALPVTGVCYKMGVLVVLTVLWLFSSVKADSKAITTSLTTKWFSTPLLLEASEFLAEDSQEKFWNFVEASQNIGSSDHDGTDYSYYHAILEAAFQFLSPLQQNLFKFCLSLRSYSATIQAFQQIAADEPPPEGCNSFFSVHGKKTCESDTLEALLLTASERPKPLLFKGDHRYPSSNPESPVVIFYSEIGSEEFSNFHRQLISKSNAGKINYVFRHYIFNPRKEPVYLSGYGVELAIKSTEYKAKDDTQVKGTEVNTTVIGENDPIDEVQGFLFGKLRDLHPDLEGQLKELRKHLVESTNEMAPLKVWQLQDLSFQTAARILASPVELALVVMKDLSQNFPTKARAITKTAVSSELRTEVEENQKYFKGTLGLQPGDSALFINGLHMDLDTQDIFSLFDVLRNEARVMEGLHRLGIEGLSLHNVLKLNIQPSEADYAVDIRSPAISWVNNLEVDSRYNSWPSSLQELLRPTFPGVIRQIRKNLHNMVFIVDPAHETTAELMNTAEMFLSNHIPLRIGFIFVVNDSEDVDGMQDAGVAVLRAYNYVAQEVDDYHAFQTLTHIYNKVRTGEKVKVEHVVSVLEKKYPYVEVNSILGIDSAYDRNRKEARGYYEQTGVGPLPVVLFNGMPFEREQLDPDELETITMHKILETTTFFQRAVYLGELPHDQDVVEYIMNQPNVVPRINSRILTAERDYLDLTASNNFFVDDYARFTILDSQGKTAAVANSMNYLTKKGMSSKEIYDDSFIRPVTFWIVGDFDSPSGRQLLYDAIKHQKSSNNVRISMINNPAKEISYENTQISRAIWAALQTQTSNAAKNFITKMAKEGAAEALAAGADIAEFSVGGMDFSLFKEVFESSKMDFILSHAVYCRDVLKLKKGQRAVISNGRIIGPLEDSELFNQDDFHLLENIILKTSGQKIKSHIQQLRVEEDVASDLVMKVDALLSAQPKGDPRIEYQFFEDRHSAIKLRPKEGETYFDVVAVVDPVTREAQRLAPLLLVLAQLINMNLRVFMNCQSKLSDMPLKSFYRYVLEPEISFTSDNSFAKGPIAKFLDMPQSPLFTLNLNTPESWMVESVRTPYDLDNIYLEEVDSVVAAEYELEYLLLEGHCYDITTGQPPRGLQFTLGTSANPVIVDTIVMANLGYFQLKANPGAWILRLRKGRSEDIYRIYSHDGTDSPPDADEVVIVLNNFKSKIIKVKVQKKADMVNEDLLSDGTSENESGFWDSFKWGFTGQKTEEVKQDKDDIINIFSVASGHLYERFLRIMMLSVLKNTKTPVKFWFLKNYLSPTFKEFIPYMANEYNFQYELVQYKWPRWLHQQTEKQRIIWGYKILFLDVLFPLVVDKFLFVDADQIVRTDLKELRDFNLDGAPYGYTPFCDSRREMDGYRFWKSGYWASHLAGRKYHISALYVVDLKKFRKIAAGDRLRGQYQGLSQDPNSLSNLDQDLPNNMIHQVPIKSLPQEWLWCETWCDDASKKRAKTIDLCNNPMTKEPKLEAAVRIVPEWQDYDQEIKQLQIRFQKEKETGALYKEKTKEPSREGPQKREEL
Sequence of UniProt Q9NX61 (Q9NX61 whole entry, looked up): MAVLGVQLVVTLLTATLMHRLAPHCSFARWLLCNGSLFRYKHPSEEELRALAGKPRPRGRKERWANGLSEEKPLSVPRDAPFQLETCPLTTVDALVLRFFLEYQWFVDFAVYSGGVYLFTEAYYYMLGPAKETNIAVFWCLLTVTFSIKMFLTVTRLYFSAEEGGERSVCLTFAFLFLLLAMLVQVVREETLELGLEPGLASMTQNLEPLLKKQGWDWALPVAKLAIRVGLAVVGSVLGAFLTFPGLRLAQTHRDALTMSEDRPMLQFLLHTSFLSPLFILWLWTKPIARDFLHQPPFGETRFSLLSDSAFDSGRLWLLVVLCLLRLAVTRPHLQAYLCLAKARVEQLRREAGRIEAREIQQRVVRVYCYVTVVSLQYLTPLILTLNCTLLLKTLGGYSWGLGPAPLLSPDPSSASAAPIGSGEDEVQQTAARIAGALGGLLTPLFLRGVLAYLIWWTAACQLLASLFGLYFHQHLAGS
Sequence of UniProt O15213 (O15213 whole entry, looked up): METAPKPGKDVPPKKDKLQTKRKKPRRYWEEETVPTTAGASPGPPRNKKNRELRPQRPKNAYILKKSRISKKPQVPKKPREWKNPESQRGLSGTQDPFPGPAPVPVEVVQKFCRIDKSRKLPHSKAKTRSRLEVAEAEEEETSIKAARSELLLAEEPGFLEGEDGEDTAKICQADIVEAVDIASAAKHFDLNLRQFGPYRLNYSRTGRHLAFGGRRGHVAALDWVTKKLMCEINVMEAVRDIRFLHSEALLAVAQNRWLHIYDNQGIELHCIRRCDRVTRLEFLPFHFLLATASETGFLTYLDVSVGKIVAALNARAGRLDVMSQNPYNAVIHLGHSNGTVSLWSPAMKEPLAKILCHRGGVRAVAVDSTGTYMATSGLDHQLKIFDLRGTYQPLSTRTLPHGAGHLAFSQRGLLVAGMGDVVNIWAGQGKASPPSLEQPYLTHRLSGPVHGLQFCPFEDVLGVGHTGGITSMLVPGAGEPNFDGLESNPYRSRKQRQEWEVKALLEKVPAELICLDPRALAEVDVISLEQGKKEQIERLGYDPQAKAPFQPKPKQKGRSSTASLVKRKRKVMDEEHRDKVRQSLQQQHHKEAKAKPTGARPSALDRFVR
Sequence of UniProt P13010 (P13010 whole entry, looked up): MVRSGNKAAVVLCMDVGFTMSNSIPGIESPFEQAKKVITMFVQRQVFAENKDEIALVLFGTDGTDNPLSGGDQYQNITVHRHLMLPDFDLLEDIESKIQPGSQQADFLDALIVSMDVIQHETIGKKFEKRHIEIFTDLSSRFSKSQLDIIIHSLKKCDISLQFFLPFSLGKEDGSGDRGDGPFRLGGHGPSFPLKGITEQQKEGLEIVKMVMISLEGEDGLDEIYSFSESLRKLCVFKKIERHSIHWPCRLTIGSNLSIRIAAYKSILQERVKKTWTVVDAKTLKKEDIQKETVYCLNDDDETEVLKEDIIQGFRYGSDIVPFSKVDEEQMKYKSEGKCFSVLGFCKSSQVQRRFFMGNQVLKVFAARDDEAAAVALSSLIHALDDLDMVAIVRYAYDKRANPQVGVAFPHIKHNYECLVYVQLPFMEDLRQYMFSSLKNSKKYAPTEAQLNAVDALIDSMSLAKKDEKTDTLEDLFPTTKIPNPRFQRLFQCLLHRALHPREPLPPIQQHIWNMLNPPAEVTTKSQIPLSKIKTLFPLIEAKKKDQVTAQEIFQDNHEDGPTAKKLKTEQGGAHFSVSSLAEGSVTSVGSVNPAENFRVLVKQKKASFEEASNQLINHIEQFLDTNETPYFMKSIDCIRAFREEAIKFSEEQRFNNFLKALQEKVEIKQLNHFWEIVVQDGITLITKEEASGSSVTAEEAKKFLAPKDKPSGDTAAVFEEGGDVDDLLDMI
Sequence of UniProt Q9UEU0 (Q9UEU0 whole entry, looked up): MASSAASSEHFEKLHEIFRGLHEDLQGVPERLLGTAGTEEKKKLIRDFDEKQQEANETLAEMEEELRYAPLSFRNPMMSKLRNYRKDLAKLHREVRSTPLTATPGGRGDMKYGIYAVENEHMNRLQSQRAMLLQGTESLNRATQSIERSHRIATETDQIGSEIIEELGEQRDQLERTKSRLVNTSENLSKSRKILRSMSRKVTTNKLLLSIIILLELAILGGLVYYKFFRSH
Sequence of UniProt Q9Y2I8 (Q9Y2I8 whole entry, looked up): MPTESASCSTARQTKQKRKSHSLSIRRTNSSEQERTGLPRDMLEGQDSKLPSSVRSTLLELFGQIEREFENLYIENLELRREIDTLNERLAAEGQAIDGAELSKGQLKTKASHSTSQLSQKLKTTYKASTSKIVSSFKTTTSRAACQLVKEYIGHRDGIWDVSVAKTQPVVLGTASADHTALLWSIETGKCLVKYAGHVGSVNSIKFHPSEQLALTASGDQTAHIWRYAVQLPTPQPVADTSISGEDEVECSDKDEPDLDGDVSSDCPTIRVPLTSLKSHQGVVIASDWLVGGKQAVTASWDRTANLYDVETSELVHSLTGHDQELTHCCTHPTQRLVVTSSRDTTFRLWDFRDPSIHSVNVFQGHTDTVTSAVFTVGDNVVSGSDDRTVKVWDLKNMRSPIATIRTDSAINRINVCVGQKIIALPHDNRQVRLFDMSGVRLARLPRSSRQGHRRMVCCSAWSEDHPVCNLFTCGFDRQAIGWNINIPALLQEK
Sequence of UniProt Q969T4 (Q969T4 whole entry, looked up): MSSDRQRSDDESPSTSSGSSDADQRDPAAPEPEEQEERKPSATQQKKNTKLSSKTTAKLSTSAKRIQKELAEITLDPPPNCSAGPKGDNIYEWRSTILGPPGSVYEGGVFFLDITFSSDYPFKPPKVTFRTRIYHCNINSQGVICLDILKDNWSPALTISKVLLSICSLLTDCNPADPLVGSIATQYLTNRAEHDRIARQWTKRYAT

Target | log2 fold change [1] | log2 fold change (filanesib) | log2 fold change (zotarolimus) | log2 fold change (idasanutlin) | log2 fold change (alisertib) | log2 fold change [2] | log2 fold change (gefitinib) | log2 fold change [3] | log2 fold change (lapatinib) | log2 fold change (pictilisib)
TRMT10A (UniProt Q8TBZ6) | -0.195 | -0.134 | 0.054 | -0.081 | 0.048 | -0.006 | -0.025 | 0.028 | 0.03 | 0.093
WEE1 (UniProt P30291) | -0.157 | 0.217 | -0.068 | 0.356 | -0.322 | 0.039 | -0.083 | -0.615 | 0.125 | -0.095
TMEM263 (UniProt Q8WUH6) | -0.096 | -0.654 (active) | -0.038 | -0.09 | -0.043 | -0.789 (active) | -0.042 | 0.065 | -0.045 | -0.208
VPS18 (UniProt Q9P253) | -0.011 | 0.009 | 0.024 | -0.053 | -0.102 | -0.017 | -0.028 | -0.041 | 0.033 | -0.07
VPS8 (UniProt Q8N3P4) | 0.092 | 0.001 | 0.043 | -0.03 | 0.133 | 0.01 | 0.076 | -0.025 | 0.046 | 0.055
TRAM1 (UniProt Q15629) | -0.188 | -0.218 | -0.103 | -0.119 | -0.067 | 0.24 | -0.066 | 0.005 | -0.092 | -0.163
VTI1B (UniProt Q9UEU0) | -0.089 | -0.027 | -0.063 | -0.026 | 0.046 | 0 | -0.023 | 0.137 | 0.002 | 0.061
UBA1 (UniProt P22314) | 0.029 | -0.077 | -0.021 | -0.014 | 0.05 | 0.047 | 0.05 | -0.053 | -0.06 | -0.019
UBC (UniProt P0CG48) | -0.064 | 0.09 | 0.048 | 0 | -0.002 | 0.06 | 0.038 | 0.018 | -0.101 | 0.008
WDHD1 (UniProt O75717) | 0.013 | -0.003 | 0.031 | 0.005 | 0.036 | 0.011 | 0.013 | -0.012 | 0.006 | -0.015
TRIP10 (UniProt Q15642) | 0.054 | 0.01 | -0.007 | -0.061 | -0.026 | 0.083 | -0.014 | -0.04 | 0.021 | 0.033
XRCC5 (UniProt P13010) | 0.19 | -0.049 | 0.087 | 0.014 | 0.061 | -0.232 | 0.076 | -0.087 | 0.024 | -0.047
VPS53 isoform 4 (UniProt Q5VIR6) | 0.015 | -0.008 | 0.095 | -0.048 | 0.01 | 0.089 | 0.025 | 0.003 | 0.012 | -0.066
TMEM87B (UniProt Q96K49) | -0.064 | -0.046 | -0.108 | -0.05 | -0.133 | -0.002 | 0.063 | 0.036 | 0.026 | 0.055
TTC38 (UniProt Q5R3I4) | -0.067 | -0.023 | 0.034 | -0.093 | 0.065 | 0.081 | 0.013 | -0.003 | -0.054 | -0.041
UHRF1BP1L (UniProt A0JNW5) | -0.027 | 0.038 | 0.093 | -0.073 | -0.08 | 0.179 | 0.05 | 0.034 | -0.006 | -0.046
TNFRSF8 (UniProt P28908) | 0.019 | 0.11 | -0.019 | 0.04 | -0.011 | 0.074 | 0.067 | 0 | 0.003 | 0.047
UBAP2L isoform 1 (UniProt Q14157) | 0.016 | -0.014 | 0.011 | 0.059 | -0.05 | 0.213 | 0.074 | 0.103 | -0.248 | -0.114
WNK1 isoform 7 (UniProt Q9H4A3) | -0.034 | -0.003 | -0.006 | -0.026 | -0.026 | 0.082 | 0 | 0.032 | -0.002 | 0
TMEM161A (UniProt Q9NX61) | -0.021 | -0.148 | -0.072 | -0.167 | 0.009 | -0.033 | -0.01 | 0.051 | 0.075 | -0.106
TXNRD1 (UniProt Q16881) | 0.018 | -0.101 | 0.006 | -0.144 | -0.012 | -0.023 | 0.026 | 0.052 | -0.055 | 0.062
TMEM189-UBE2V1 (UniProt I3L0A0) | -0.034 | -0.051 | -0.049 | -0.024 | -0.105 | -0.048 | -0.034 | 0.112 | 0.011 | -0.026
UBE2E3 (UniProt Q969T4) | -0.077 | -0.046 | -0.013 | -0.075 | -0.045 | 0.108 | -0.076 | 0.022 | -0.021 | 0.089
WDR37 isoform 2 (UniProt Q9Y2I8) | 0.033 | 0.117 | -0.063 | 0.081 | -0.018 | 0.034 | -0.006 | -0.029 | 0.035 | 0.046
UGGT1 (UniProt Q9NYU2) | -0.041 | -0.008 | 0.012 | -0.014 | -0.07 | 0.009 | -0.006 | -0.01 | 0.035 | -0.005
TXNL4B (UniProt Q9NX01) | 0.011 | -0.034 | -0.008 | -0.147 | 0.097 | 0.106 | 0.042 | -0.064 | -0.003 | -0.003
USO1 isoform 2 (UniProt O60763) | 0.009 | -0.054 | 0.034 | -0.054 | -0.037 | -0.031 | 0.003 | 0.01 | 0.016 | 0.014
WDR43 (UniProt Q15061) | -0.014 | -0.019 | -0.017 | -0.072 | -0.061 | 0.058 | -0.006 | 0.042 | -0.025 | 0.06
WDR46 (UniProt O15213) | -0.129 | 0.425 | 0.075 | 0.156 | -0.162 | 0.037 | -0.036 | -0.018 | -0.006 | -0.052
